Data taken from PubChem BioAssay (NCI).
This is part of a sample that, as a whole, favours compounds with a hit. Of some 79,000 tested, about 15% had one in any assay. No stated cut-off is given here; in the data, active means growth inhibition above about 70%; inactive means the rest.

Key:
[1] = NCI Yeast Anticancer Drug Screen. Data for the rad50 strain (AID 155);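 further: 0% = growth of vehicle-only cultures of the same strain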; settings: S. cerevisiae rad50 strain growth inhibition; at 50.0 µM; active compounds read high
Procedure, shortened: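 A DNA repair-deficient yeast mutant serves as the test organism; compound-induced growth inhibition is calculated against vehicle-treated cells.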

[2] = NCI Yeast Anticancer Drug Screen. Data for the mec2-1 strain (AID 157); settings: S. cerevisiae mec2-1 strain, at 50.0 µM, active compounds read high
Procedure, shortened: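 Cells of the genetically defined mec2-1 yeast strain are incubated with test compound. Inhibition of growth is calculated against vehicle-treated controls.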

[3] = NCI Yeast Anticancer Drug Screen. Data for the sgs1 mgt1 strain (AID 161);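 further: 0% = growth of cultures given vehicle only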; settings: S. cerevisiae sgs1 mgt1 strain, at 50.0 µM, active compounds read high
Procedure, shortened: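 Genetically altered yeast, compound exposure, growth inhibition relative to vehicle.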

[4] = NCI Yeast Anticancer Drug Screen. Data for the cln2 rad14 strain (AID 165);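 further: 0% = growth equal to vehicle treated cultures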; settings: S. cerevisiae cln2 rad14 strain, at 50.0 µM, active compounds read high
Procedure, shortened: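 The screen exposed genetically defined yeast (cln2 rad14) to test compounds and scored growth inhibition relative to vehicle-treated controls.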

[5] = NCI Yeast Anticancer Drug Screen. Data for the bub3 strain (AID 167); settings: S. cerevisiae bub3 mutant strain, at 50.0 µM, active compounds read high
Procedure, shortened: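 Inhibition values come from growth of compound-treated mutant yeast normalised to vehicle-treated controls.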

[6] = NCI Yeast Anticancer Drug Screen. Data for the mlh1 rad18 strain (AID 175); settings: S. cerevisiae mlh1 rad18 strain growth inhibition; at 50.0 µM; active compounds read high
Procedure, shortened: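 Compound-treated yeast growth, normalised to vehicle controls. Strain bears defined DNA repair mutations.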

Measured: growth inhibition

Cc1nc2c(SCc3ccccc3)ncnc2o1
inactive: [1] 16.1% | [2] -9.5% | [3] 14.9% | [4] 22.8% | [5] 35.4% | [6] 19.5%

CC(=O)NC(Cc1ccccc1)/C(C)=N\O (configuration not stated)
inactive: [1] -3.15% | [2] -2.05% | [3] -2.65% | [4] -15.2% | [5] 5.25% | [6] 4.8%

CC1OC(Cc2ccccc2)OC1C (configuration not stated)
inactive: [1] 12.4% | [2] 13.8% | [3] 16.7% | [4] 0.4% | [5] 12.6% | [6] 9.9%

CC(C)OP(=O)(CCC(=O)C1(O)CCC2C3CCC4=CC(=O)CCC4(C)C3CCC21C)OC(C)C (configuration not stated)
inactive: [1] 11.4% | [2] 4.25% | [3] 10.3% | [4] 3.25% | [5] 0.65% | [6] -8.6%

[O-][n+]1c2ccccc2[n+]([O-])c2cc(O)ccc21
inactive: [1] 20.4% | [2] -4.05% | [3] 12.7% | [4] -1.3% | [5] 17.1% | [6] 50.8%

CCOC(=O)C(C)(C(C)=O)c1nc(=S)[nH]c(=S)[nH]1 (configuration not stated)
inactive: [1] 4.2% | [2] 7.55% | [3] 2.1% | [4] -19.8% | [5] 7.25% | [6] -5.1%

COc1ccc(CCNC(=S)NCCc2ccc(OC)c(OC)c2)cc1OC
inactive: [1] -17.1% | [2] -17.1% | [3] 2.1% | [4] 20.2% | [5] 34.5% | [6] -1.4%

COC(=O)c1ccc2c(c1)CC1(C2)Cc2cc3c(cc2C1=O)CCC3 (configuration not stated)
inactive: [1] -3.35% | [2] -37.8% | [3] -0.5% | [4] -3.15% | [5] 14.3% | [6] -5.3%

O=CC(NC(=O)OCc1ccccc1)C(O)C(O)C(O)CO (configuration not stated)
inactive: [1] -15.3% | [2] 2.7% | [3] 1.75% | [4] -6.3% | [5] -15.9% | [6] -16.9%

O=C(O)c1cc(Br)cc([N+](=O)[O-])c1
inactive: [1] -9.15% | [2] 15.1% | [3] -14.9% | [4] -49.3% | [5] -16.2% | [6] 21.1%

c1ccc(N2N=NC3C4CC(C5COCC54)C32)cc1 (configuration not stated)
inactive: [1] 4.6% | [2] -7.1% | [3] -24.9% | [4] -8.55% | [5] 0.65% | [6] -9.25%

O=S1c2ccccc2N=C(c2ccc3ccccc3c2)CC1C1=CC=CCC1 (configuration not stated)
inactive: [1] -27.4% | [2] -33.1% | [3] -3.1% | [4] -2.65% | [5] 3.85% | [6] -11.8%

CC(=O)Nc1c(Cl)cc(N)cc1Cl
inactive: [1] 9.35% | [2] -23.4% | [3] 2.3% | [4] 9.85% | [5] -16.4% | [6] 4.3%

CCCCCCc1ccc2c3cccc4cccc(c5cccc1c52)c43
inactive: [1] -9.25% | [2] -15.6% | [3] -22.1% | [4] -34.2% | [5] -11.1% | [6] -25.6%

CN(C)Cc1cc(N=Nc2c(Cl)cccc2Cl)ccc1O
inactive: [1] 14.4% | [2] 19.8% | [3] 8.35% | [4] 1.95% | [5] 28% | [6] 18.4%

c1ccc(Oc2nnc3c4ccccc4ccn23)cc1
inactive: [1] 11.4% | [2] -9.55% | [3] 0.1% | [4] -4.4% | [5] 3.9% | [6] -0.35%

CC1=C(c2cc(C(=O)Nc3cc(C)ccc3C)nc(N)n2)Sc2ccccc2N1
inactive: [1] 5.25% | [2] -10.8% | [3] -25.8% | [4] -18.1% | [5] -13.1% | [6] -10.8%

O=S(=O)([O-])c1ccc2c(c1)-c1nc-2nc2[n-]c(nc3nc(nc4[n-]c(n1)c1ccc(S(=O)(=O)[O-])cc41)-c1cc(S(=O)(=O)[O-])ccc1-3)c1ccc(S(=O)(=O)[O-])cc21.[Cu+2].[Na+]
inactive: [1] -13.7% | [2] -40.1% | [3] -23.8% | [4] -16.2% | [5] -34% | [6] -94.2%

CCOC(=O)c1cnc2cc3c(cc2c1Nc1cccc(C(F)(F)F)c1)OCO3
inactive: [1] 5.95% | [2] -8.85% | [3] -9.5% | [4] -6.45% | [5] -2.75% | [6] -11.6%

COc1cc2c(c3c1c(=O)c1ccccc1n3C)C=CC(C)(C)O2
inactive: [1] 10.9% | [2] -13.9% | [3] 22.7% | [4] 11.2% | [5] 4.75% | [6] 9.9%

CN(C)c1nc2ccccc2[nH]1
inactive: [1] 2.6% | [2] -4.25% | [3] 11.9% | [4] -1.35% | [5] -4.85% | [6] -2%

COc1ccc(-c2cc(-c3ccccc3)c(-c3ccccc3)nn2)cc1CN1CCOCC1
inactive: [1] 2.65% | [2] -29.2% | [3] -17.1% | [4] 10.7% | [5] -5.05% | [6] -7.85%

N#Cc1ccc(OCCCOc2ccccc2)cc1
inactive: [1] 4.2% | [2] 47.5% | [3] 20.8% | [4] -2.7% | [5] 37.4% | [6] 4.5%

COC(=O)c1nn(-c2ccccc2)c(=O)cc1N=[N+]=[N-]
inactive: [1] -31% | [2] -5.2% | [3] -39.2% | [4] -12.8% | [5] -14.2% | [6] -54.4%

CCCCN(CCCC)C(=Nc1ccccc1)N(CCCC)CCCC
inactive: [1] -13.2% | [2] -3.4% | [3] -23.8% | [4] 10% | [5] -38.9% | [6] -15.3%

NC(CCCCNC(=O)OCc1ccccc1)C(=O)OCc1ccccc1 (configuration not stated)
inactive: [1] -15.2% | [2] -20.4% | [3] -9.7% | [4] 15.6% | [5] -0.75% | [6] -18.5%

CC(=O)Oc1ccccc1C(=O)OC(=O)c1ccccc1OC(C)=O
inactive: [1] 5.3% | [2] -10.2% | [3] -1.7% | [4] -9.85% | [5] 0% | [6] 6.75%

O=C1CCCCC1N1CCCCC1 (configuration not stated)
inactive: [1] -4.95% | [2] -14.7% | [3] 10.8% | [4] 2.65% | [5] -1.3% | [6] 0%

N#CC(C#N)=C(O)/C(=C/c1ccccc1[N+](=O)[O-])NC(=O)c1ccccc1
inactive: [1] 2.75% | [2] -5.6% | [3] -3.65% | [4] 23.9% | [5] 1.75% | [6] 40.4%

O=C(O)C1C=CCC2C(O)C=CC(=O)C12 (configuration not stated)
inactive: [1] -5.95% | [2] -31.2% | [3] -1.05% | [4] -2.4% | [5] -11% | [6] -5.9%

O=COCCOC=O
inactive: [1] 19.9% | [2] 5.55% | [3] -23.6% | [4] 20.6% | [5] 10.2% | [6] 14.2%

COC1/C=C\OC2(C)Oc3c(C)c(O)c4c(O)c(c(CN(C)C)c(O)c4c3C2=O)NC(=O)/C(C)=C\C=C/C(C)C(O)C(C)C(O)C(C)C(OC(C)=O)C1C (configuration not stated)
inactive: [1] 50.5% | [2] -3.1% | [3] -16.7% | [4] 28.2% | [5] -29.9% | [6] -6.45%

C/C(N)=N/OCc1ccccc1
inactive: [1] 8.9% | [2] 6.95% | [3] 10.7% | [4] 4.7% | [5] 10.2% | [6] 7.7%

CCCCCCCC/C(C=O)=C\c1ccc(C)cc1
inactive: [1] 53% | [2] 33.8% | [3] 55% | [4] 51.7% | [5] 66% | [6] 62.6%

COC(=O)C(NC(=O)COc1ccccc1[N+](=O)[O-])C(=O)OC
inactive: [1] -15.2% | [2] -1.3% | [3] 0% | [4] 3% | [5] -12.6% | [6] -12.3%

CC(=O)Nc1c(C)cc(S(=O)(=O)O)cc1C
inactive: [1] 6.25% | [2] -0.1% | [3] -8.65% | [4] -58.7% | [5] 28.6% | [6] -18.5%

COC(=O)C(CO)NC(=O)C(CC(C)C)NC(=O)C(CC(C)C)NC(=O)OCc1ccccc1 (configuration not stated)
inactive: [1] 34.6% | [2] 4.5% | [3] 16.6% | [4] 11.6% | [5] -5.1% | [6] 13.2%
